High-throughput results: PubChem BioAssay, National Center for Advancing Translational Sciences (NCATS)
In the library only some 11% were active in any assay of this set; here they are far more common.
ALDH1A1 inh: qHTS Assay for Inhibitors of Aldehyde Dehydrogenase 1 (ALDH1A1); Purified ALDH1A1, NADH fluorescence, propionaldehyde substrate; AID 1030, 2008; Aldehyde dehydrogenase 1A1 (Homo sapiens), P00352; Potency, µM (highest dose often 75.3 µM), inactives show at the highest dose activity, negative = inhibition, hits mostly inhibitors; 7.3% of 220,000 active; active = well fitted inhibition curve with a large enough effect, not every such curve was filed as active; inconclusive = small, poorly fitted or top-dose-only effect, or another doubt; inactive = no such curve, though single readings can be large or run the other way;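 note: potency is the fitted concentration of half-maximal effect; plate controls were no enzyme wells and a reference inhibitor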
CBFb RUNX1 block: qHTS Assay for Compounds Blocking the Interaction Between CBF-beta and RUNX1 for the Treatment of Acute Myeloid Leukemia; AlphaScreen CBFb-His/RUNX1-biotin binding, biochemical; Potency, µM (series often up to 59.8 µM), for inactives: at the top dose activity, negative = inhibition, hits mostly inhibitors; 230,000 tested, under 10 active; AID 1477, 2009; note: % of control where 0% means no effect
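Inhibition was taken as any reduction in AlphaScreen signal from the CBF-beta–RUNX1 pair (His and biotin tags, 30 nM each), measured after compound (15 min) and bead (90 min) incubations at room temperature.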
HTT ATP protect: qHTS Multiplex Assay to Identify Dual Action Probes in a Cell Model of Huntington: Cytoprotection (ATP) | PC12 HTT-Q103 induced, cytoprotection, ATP luminescence, 40 h | Potency, µM (doses to about 56.4 µM), inactives show cytoprotection (ATP increase), hits mostly activators | 0.14% of 230,000 active | AID 1471, 2008; note: potency is the fitted concentration of half-maximal effect; % of control where 0% means no effect; nearly all actives have a fitted effect of over 45% in size
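PC12 cells with ecdysone-inducible HTT exon 1 Q103-GFP, induced with 100 nM tebufenozide and co-treated with library compounds in a dose series (1536-well, 1500 cells/well). Cytoprotection read as ATP content by ATPlite luminescence.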
PNC inhibitor: High Content Assay for Compounds that inhibit the Assembly of the Perinucleolar Compartment | PC3M PTB-GFP, PNC prevalence imaging, 16 h; hits give low values | activity change (PNC), negative = inhibition, % at 10 µM | 3.1% of 140,000 active;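 active = readout at or below -70, meaning at least 70% loss of cells showing the perinucleolar compartment, a nuclear body marking cancer cells; inconclusive = readout between -30 and a set limit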;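 note: plate controls were DMSO wells for no effect and camptothecin positive control wells for full effect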
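PC3M cells stably expressing PTB-GFP, 750–1000 cells/well, treated 16 h at 37 °C with compound (23 nl of library stock), in duplicate. After paraformaldehyde fixation and Hoechst stain, imaged at 20x; PNC prevalence scored by image analysis.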
HttQ103 aggreg: qHTS Multiplex Assay to Identify Dual Action Probes in a Cell Model of Huntington: Aggregate Formation (GFP); PC12 HttQ103-GFP aggregates, Acumen cytometry, 40 h; Potency, µM (top dose mostly 46.1 µM), without a hit: at the highest dose activity change, negative = inhibition, actives largely listed as inhibitors; 1.1% of 220,000 active; note: potency is the fitted concentration of half-maximal effect; % is set by controls: 0 for no effect and ±100 for the full control effect; nearly all actives have a fitted effect of over 60% in size
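Read-out: GFP aggregate count by laser scanning cytometer (488 nm excitation, 500-530 nm emission, 1–25 µm objects >6 SD above background). Cells: PC12, inducible HTTex1-Q103-GFP, 100 nM tebufenozide; compounds titrated.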
HPGD inh: qHTS Assay for Inhibitors of HPGD (15-Hydroxyprostaglandin Dehydrogenase). 4.3% of 150,000 active. Potency, µM, for the others: at the top dose activity change, negative = inhibition, hits mostly inhibitors. 15-hydroxyprostaglandin dehydrogenase [NAD(+)] (Homo sapiens), P15428. purified HPGD, NADH fluorescence kinetic, PGE2 substrate; active = well fitted inhibition curve with a large enough effect, not every such curve was filed as active; inconclusive = small, poorly fitted or top-dose-only effect, or another doubt; inactive = no such curve, though single readings can be large or run the other way; note: potency is the fitted concentration of half-maximal effect; % is set by controls: 0 for no effect and ±100 for the full control effect
Target sequence (P15428 whole entry, looked up): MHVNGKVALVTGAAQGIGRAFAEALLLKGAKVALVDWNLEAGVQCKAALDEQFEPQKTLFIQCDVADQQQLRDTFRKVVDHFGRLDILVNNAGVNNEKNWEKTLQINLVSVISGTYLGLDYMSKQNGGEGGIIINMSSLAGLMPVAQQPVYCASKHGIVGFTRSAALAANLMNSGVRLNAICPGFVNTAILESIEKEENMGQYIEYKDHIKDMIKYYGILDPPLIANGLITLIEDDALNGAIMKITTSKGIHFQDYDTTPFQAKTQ
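NADH formation kinetics: reaction with 30 uM PGE2 and 1 mM NAD+ (final), 20 nM enzyme, Tris-HCl pH 8 with Tween 20, after 15 min compound preincubation at room temperature. Fluorescence change, last versus first of five reads.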
* marks the source's active call; other numbers are inactive results; ? = inconclusive; / = not tested or not shown; [ ] = remark or other dose. Unless noted, calls come from the whole dose curve; as a rule, active = well fitted curve in the direction sought with a large enough effect; inconclusive = small, poorly fitted or top-dose-only effect, or another doubt; inactive = no such curve, though single readings can be large; an effect the other way counts as inactive or inconclusive.

SMILES	ALDH1A1 inh	CBFb RUNX1 block	HTT ATP protect	PNC inhibitor	HttQ103 aggreg	HPGD inh
Cc1ccc(C2c3c(oc4ccccc4c3=O)C(=O)N2CCCN2CCOCC2)o1 (configuration not stated)	?	4%	-11%	-23	?	-23%
Cn1c(SCC(=O)OCc2ccccc2)nnc1-c1ccco1	?	5%	?	?	11%	-10%
Cc1ccccc1S(=O)(=O)Cc1ccc(C(=O)N2CC(C)CC(C)C2)o1 (configuration not stated)	-7%	-3%	-29%	-3	-4%	-13%
COc1cc(/C=N/NC(=O)CCC(=O)NC2CCCCC2)ccc1C	-10%	8%	-47%	/	7%	/
CCOC(=O)SC1=N/C(=C\c2ccc(N(C)C)cc2)C(=O)S1	5µM*	-24%	-29%[0.074 µM]	40	3%	-22%
CCCC/C=C/C(NC(=O)c1ccccc1)c1ccccc1 (configuration not stated)	?	19%	7%	/	/	-6%
c1ccc2oc(C3=NNC(=NC4CC4)SC3)cc2c1	28µM*	-25%	-21%[10 µM]	83	15%	?
CC(=O)c1ccsc1-c1c(C)cc2oc(=O)cc(-c3ccccc3)c2c1C	?	?	-202%	/	/	40µM*
CCOC(=O)C(C)Oc1cccc2c(=O)n(CC(=O)NCc3ccccc3)ccc12 (configuration not stated)	/	-3%	-4%[10 µM]	/	-5%[9.22 µM]	/
O=C(NCc1cccs1)C1CCC(CNS(=O)(=O)c2ccc(Br)s2)CC1 (configuration not stated)	2.8µM*	-1%	-30%	-5	8%	-2%
COc1ccccc1NC(=O)c1ccc(-n2cccn2)c([N+](=O)[O-])c1	25µM*	-10%	-33%	/	-6%	/
COC(=O)[C@@H]1C[C@@]2(O)[C@@H](O)[C@@H](O)[C@@H](O)C[C@H]2N1Cc1ccc(C(C)(C)C)cc1	?	8%	-121%	/	/	-11%
CCCCN1C(=O)/C(=C/C=C2/CC(C)(C)CN2C)SC1=S	6.3µM*	?	-4%[10 µM]	-25	-13%	-4%
O=c1c2ccccc2nc(SCc2nc3ccccc3s2)n1Cc1ccco1	-5%	1%	8%[10 µM]	-85*	-30%	-15%
FC(F)(F)c1ccccc1NC(=S)N/N=C1\CC2CC=CC12 (configuration not stated)	7.9µM*	-19%	7%[10 µM]	/	?	/
COc1cccc(C2CC(c3ccccc3)Nc3ncnn32)c1 (configuration not stated)	7.1µM*	?	-8%	?	5%	-17%
CCOc1ccc2nc3sc(C(=O)N4CCN(C)CC4)c(N)c3cc2c1	-11%	4%	-18%	-1	?	14µM*
O=C(/C=C/c1cccc([N+](=O)[O-])c1)NCCSCc1ccc(Cl)cc1	22µM*	-1%	-3%[10 µM]	-16	-25%	-26%
O=C(N/N=C/c1ccc(OCC(=O)N2CCCCC2)cc1)c1ccccc1	18µM*	-2%	-21%	-4	13%	14µM*
Oc1ccc(Br)cc1/C=N/n1cnc2ccccc21	8%	-5%	-6%[0.074 µM]	0	-18%	14µM*
Cc1nn(C(C)(C)C)c(OC(=O)c2cccs2)c1S(=O)(=O)c1ccccc1	1%	2%	-16%[0.074 µM]	34	13µM*	-22%
Cc1cccc(N2CCN(C(=O)CCn3c(=O)[nH]c4ccccc4c3=O)CC2)c1C	0%	3%	-18%	8	-19%	-14%
